Shown is part of a subset that was picked to be rich in hits.
KDM5B inhibitor – Primary screen for KDM5B Histone Demethylases FDH-coupled qHTS; Lysine-specific demethylase 5B (Homo sapiens), Q9UGL1; KDM5B demethylase, FDH-coupled NADH fluorescence (FDH is formaldehyde dehydrogenase); Potency, µM (top dose mostly 57.7 µM), most hits filed as inhibitors; 220,000 compounds, 2.6% hits; active = well fitted inhibition curve with a large enough effect; note: 0% is about no effect; nearly all actives have a fitted effect of over 70% in size
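KDM5BΔAP (200 nM final) in 50 mM HEPES pH 7.5, 0.01% Tween-20 was preincubated 10 min at RT with compound over a concentration range. Substrate mix (H3K4me3 12.5 µM, α-KG 25 µM, Fe²⁺, ascorbate, NAD⁺, FDH) was added, and NADH fluorescence change over 30 min gave dose-response curves.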
Numbers without * were called inactive; i = inactive. Potency is the fitted concentration of half-maximal effect.

SMILES | KDM5B inhibitor
O=S(=O)(c1ccc2c(c1)CCN2Cc1cccc(Cl)c1)N1CCOCC1 | i
CCn1c(CN2CCOCC2)nnc1SCC(=O)c1cc(C)n(CC)c1C | i
CCOc1ccc(NC(=O)Cn2c(Nc3ccc(F)c(C)c3)nc(C)cc2=O)cc1 | i
CCOc1cc(S(=O)(=O)N2CCN(CCO)CC2)ccc1Cl | i
CC(=O)N1CCC(N2CCC[C@H]2c2nc(-c3ccc(-n4ccnc4)nc3)no2)CC1 | i
COc1ccc(C(=O)N2CCc3ccc(C(=O)NCc4cccnc4)cc32)cc1 | i
Cc1ccccc1C(=O)NC(NC(C)C)C(Cl)(Cl)Cl (centres undefined) | i
Cc1cc(N2CCN(C(=O)c3ccco3)CC2)c2ccccc2n1 | i
COc1ccc2[nH]c(C(=O)N3C[C@@H](CO)[C@H](c4ccncc4)C3)cc2c1 | 32µM*
O=C(C1CCCN(C2CCN(c3ncccn3)CC2)C1)N1CCOCC1 (centres undefined) | 20µM*
CCOc1ccc(CNCc2ccco2)cc1Cl | i
COc1ccc(-n2ccnc2CN2CCC(Cc3nncn3C)CC2)cc1 | i
CNc1ccc(C)cc1C(=O)NC(C(=O)O)c1c(C)n[nH]c1C (centres undefined) | 32µM*
O=C(CSc1nnc2ccc(-c3ccco3)nn12)N1CCOCC1 | i
OC1CCC(NCc2ccc(-c3cnc4c(OCc5ccccc5)nccn34)cc2)CC1 (centres undefined) | 28µM*
O=C(NCc1ccccn1)c1ccc2c(c1)n(Cc1cccc(F)c1)c(=O)c1ccnn12 | 25µM*
COCCN1Cc2[nH]nc(-c3cccc(NC(C)=O)c3)c2CC1=O | i
COC(=O)c1[nH]c2cc(OC)ccc2c1NC(=O)CN1CCCCC1C (centres undefined) | i
CC(=O)Nc1ccc(S(=O)(=O)N[C@H]2CO[C@H]3[C@@H]2OC[C@H]3OC(=O)Nc2ccc(C(C)=O)cc2)cc1 | i
COc1ccc(-c2cnc3n[nH]c(-c4ccc5c(c4)OCO5)c3n2)cc1 | i
C#Cc1cccc(NC(=O)Cc2c[nH]c3ccccc23)c1 | i
O=C(NCCN1CCCCCC1)c1ccc(CN2CC(=O)N3CCCCC3C2=O)cc1 (centres undefined) | i
COc1ccc(NC(=O)c2nc3ccccc3nc2N2CCOCC2)c(OC)c1 | i
O=C1N(Cc2ccc(Cl)cc2)CCCN1c1cccc(C(=O)N2CCc3ccccc32)c1 | i
COc1cccc(N2C(=O)NC(=NC3CCCC3)C23CCCN(Cc2ccccc2)C3)c1 (centres undefined) | i
SMILES | KDM5B inhibitor
NC(=O)NCCC(=O)N1CCc2[nH]nc(-c3cccc4ccccc34)c2C1 | i
COc1ccc(NC(=S)NNC(N)=O)cc1 | i
C=CCNC(=O)c1cc2cccnn2n1 | 32µM*
CC1=C[C@@H](CNCc2cccnc2)[C@H](C(C)C)C[C@H]1Cc1nnc(-c2ccccc2)o1 | i
CC(=O)Nc1ccc(NC(=O)C(C)Br)cc1 (centres undefined) | i
Cc1cn2nc(C(=O)N3CCN(C(=O)c4ccco4)CC3)cc2c(N2CCCC2)n1 | 32µM*
COC(=O)c1ccccc1NC(=O)N1CCN(c2ccc(=O)n(-c3ccc(C)cc3)n2)CC1 | i
CC1CC(=O)Nc2cc(S(=O)(=O)NCCc3ccco3)ccc2S1 (centres undefined) | i
O=C(O)c1ccc(OCc2nnnn2-c2ccccc2)cc1 | i
CN1CCC([C@@H]2CN(C(=O)c3ccc4[nH]ccc4c3)C[C@H]2C(N)=O)CC1 | i
COc1ccccc1N1CCN(CC[C@H]2CN(C(=O)Nc3ccc(C(F)(F)F)cc3)CC[C@H]2CC(=O)O)CC1 | i
CCCCC(CC)CNC(=S)Nc1ccc(C(C)CC)cc1 (centres undefined) | i
NS(=O)(=O)c1ccc(NC(c2ccccc2)c2ccccc2)c([N+](=O)[O-])c1 | i
C/C(=N/O)c1oc2ccccc2c1C | i
O=c1cc(CN2CCN(CCO)CC2)c2cc(O)ccc2o1 | i
O=C(CCNC(=O)c1ccccc1Cl)Nc1nc2ccc(SC(F)F)cc2s1 | i
COc1ccccc1N1CCN(CC[C@H]2CN(C(=O)C3CC3)CC[C@H]2CC(=O)O)CC1 | i
O=C(NCc1c[nH]c2ncccc12)c1cccc2[nH]ccc12 | 35µM*
COc1ccc(CCNC(=O)c2c(C)noc2-c2ccccc2Cl)cc1OC | i
CC1Cc2cc(S(=O)(=O)NCCC(=O)N(C)Cc3ccco3)ccc2N1C(=O)C1CC1 (centres undefined) | i
COCCn1c(C)cnc1CC1CCCN(Cc2ccc(F)c(F)c2)C1 (centres undefined) | i
Cc1ccc(-c2cnc(CCC(=O)N3CCN(CC(=O)Nc4cccc(F)c4)CC3)o2)cc1 | i
C=CCN(C)C(=O)[C@@H](C)C1CC[C@@]2(C)Cc3sc(NCCCC)nc3[C@@H](C)[C@@H]2[C@H]1O (some centres undefined) | 35µM*
Cc1ccc(NC(=O)C2(c3ccccc3)CCCC2)cc1 | i
Brc1ccc(-c2ccnc3ncnn23)s1 | i
SMILES | KDM5B inhibitor
CCN(Cc1nc2cc(Cl)ccc2c(=O)[nH]1)C(=O)CNC(=O)c1ccc(F)cc1 | i
C=CCn1c(N2CCN(Cc3cccc4ccccc34)CC2)nc2c1c(=O)[nH]c(=O)n2C | i
O=C(Nc1ccc(Cl)c(C(F)(F)F)c1)c1c(Cl)cccc1Cl | i
c1ccc(CN2CCNc3cc(-c4ccncc4)ncc3C2)cc1 | i
Cc1cc(C)cc(NC(=O)CSc2nc3ncccc3[nH]2)c1 | i
CCOC(=O)NC(C(=O)NCCc1ccccc1)C(C)C (centres undefined) | i
CN1CCOc2c(C(=O)NCCC(N)=O)cc(-c3ccccc3F)cc21 | 32µM*
COc1ccc2[nH]c(=O)c(COC(=O)c3ccccc3F)cc2c1 | i
O=C(NCc1ccco1)N1CCc2nc3cc(-c4ccccc4Cl)[nH]n3c(=O)c2C1 | 14µM*
Cc1cc2c(c(=O)o1)C(c1ccco1)C(C#N)=C(N)O2 (centres undefined) | i
CC(C)CN1CC[C@H](c2nc3ncccc3[nH]2)C1 | i
O=C(OC(C(=O)N1CCOCC1)c1ccccc1)c1n[nH]c(=O)c2ccccc12 (centres undefined) | i
COc1ccccc1C(=O)NCc1c[nH]c2ncccc12 | i
Cc1ccc(CN2CCN(C(=O)CC(C)(C)C)CC2)cc1 | i
Cc1ccc(C(=O)N[C@@H]2C=C(C(=O)N[C@@H](CCS(C)(=O)=O)C(N)=O)C[C@@H](O)[C@@H]2O)cc1 | i
Cc1ccc(C(=O)OCC(=O)c2ccco2)s1 | i
O=C(NCc1cccs1)c1cc(-c2cccnc2)nc2ccccc12 | i
CO[C@H]1[C@H](NC(=O)c2cc3ccccc3[nH]2)c2ccccc2C12CCNCC2 | 22µM*
C=C(C)CN(CC)C(=O)CN1CCC(C(=O)NCCCO)CC1 | i
Cc1ccc(CNC(=O)c2ccc3nccn3c2)o1 | 28µM*
NC(=O)C1CCN(c2cc(-c3noc([C@@H]4CCCN4Cc4ccc(Cl)cc4)n3)ccn2)CC1 | 32µM*
